NIH3T3 tox – cytotoxic compounds in NIH 3T3 cells; Potency, µM (top dose mostly 96.7 µM), without a hit: top-dose activity change, negative = cytotoxicity, most hits filed as inhibitors; 4.3% of 94,000 active; NIH 3T3 viability, CellTiter-Glo ATP luminescence, 48-72 h; also: % is scaled to controls: 0 for no effect and ±100 for the full control effect; nearly all actives have a fitted effect of over 55% in size
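Cytotoxicity was measured by CellTiter-Glo ATP luminescence after 48 or 72 h compound exposure at 37 °C. Mouse NIH 3T3 fibroblasts were seeded at 400 cells/well and dosed by 23 nL pin transfer.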
hNpr1 antagonist – blocks ANP-stimulated signaling of human Npr1 receptor. 1.6% of 76,000 active. AID 1347048. P16066. HEK293 hNpr1 GloSensor cGMP, ANP-stimulated luminescence. Potency, µM (highest dose often 46.3 µM), inactives show at the highest dose activity change, negative = inhibition, usual class: inhibitors; calls by dose curve; also: % is scaled to controls: 0 for no effect and ±100 for the full control effect; nearly all actives have a fitted effect of over 60% in size
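Compound pre-incubated 30 min at room temperature on GloSensor-loaded HEK293 cells stably carrying hNpr1 and the pGS-40F cGMP biosensor. Stimulation uses hNppA at 0.1 nM final; luminescence is taken at baseline and 20 min post-agonist.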
FLuc inh – blocks purified firefly luciferase enzyme activity | purified P. pyralis luciferase, luminescence, biochemical | Potency, µM (top dose mostly 115 µM), actives largely listed as inhibitors | 2.5% of 76,000 active | AID 1347043; also: % is scaled to controls: 0 for no effect and ±100 for the full control effect; nearly all actives have a fitted effect of over 65% in size
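Inhibitors were tested against purified firefly luciferase in a biochemical, low-substrate format (both substrates at 10uM) and luminescence measured with a CCD imager.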
GPT2 inhibitor – inhibitors of human GPT2 alanine aminotransferase. Q8TD30. Recombinant GPT2, coupled pyruvate oxidase/HRP Amplex Red fluorescence. Potency, µM (top dose mostly 57.7 µM), for inactives: at the top dose activity change, negative = inhibition, usual class: inhibitors. 0.25% of 100,000 active; also: % is scaled to controls: 0 for no effect and ±100 for the full control effect; nearly all actives have a fitted effect of over 60% in size
Target sequence (Q8TD30 whole entry, looked up): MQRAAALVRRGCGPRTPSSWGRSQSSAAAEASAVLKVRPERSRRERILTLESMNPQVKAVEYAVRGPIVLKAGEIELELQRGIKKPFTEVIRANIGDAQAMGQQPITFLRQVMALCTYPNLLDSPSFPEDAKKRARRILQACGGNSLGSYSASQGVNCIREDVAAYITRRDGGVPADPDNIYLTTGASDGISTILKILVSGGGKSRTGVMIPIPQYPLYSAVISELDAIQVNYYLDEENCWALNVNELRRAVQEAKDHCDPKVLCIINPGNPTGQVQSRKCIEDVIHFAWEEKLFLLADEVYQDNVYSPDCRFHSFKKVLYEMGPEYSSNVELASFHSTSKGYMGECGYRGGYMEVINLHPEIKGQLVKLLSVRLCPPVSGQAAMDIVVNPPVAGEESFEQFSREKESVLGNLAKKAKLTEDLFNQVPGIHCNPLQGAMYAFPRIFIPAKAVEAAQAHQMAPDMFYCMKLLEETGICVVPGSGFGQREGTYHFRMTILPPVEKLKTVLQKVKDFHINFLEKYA
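GPT2 10ng/uL, a-KG 250uM, L-Ala 2mM, HEPES pH7.5 + 0.0001% Tween; 30 min RT. Then Amplex mix (PO/HRP/ThPP), 30 min RT dark, fluorescence. AOA 50uM used as positive control.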
HEK293 tox – cytotoxic compounds in HEK 293 cells. HEK 293 viability, ATP luminescence (CellTiter-Glo), 48-72 h. Potency, µM (titrated, usually from 115 µM), inactives show at the highest dose activity change, negative = cytotoxicity, hits mostly inhibitors. 6.6% of 94,000 active. AID 1345083; also: % is scaled to controls: 0 for no effect and ±100 for the full control effect; nearly all actives have a fitted effect of over 60% in size
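qHTS cytotoxicity; HEK 293, 250 cells/well; compound pinned; 48 or 72 hr, 37 degree Celsius, 5% CO2, 95% humidity; CellTiter-Glo, 10 min RT; luminescence (ATP).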
NPR1 antag cnf – hNpr1 antagonism, confirmation assay | shares compounds with hNpr1 antagonist | HEK293 hNpr1 cGMP GloSensor luminescence, ANP-stimulated | Potency, µM (highest dose often 57.6 µM), without a hit: at the highest dose activity change, negative = inhibition, hits mostly inhibitors | 76% of 1,400 active | AID 1347044; calls by dose curve; also: nearly all actives have a fitted effect of over 70% in size
NPR2 antag – antagonizes human Npr2, subtype selectivity check; 67% of 1,400 active; Potency, µM (highest dose often 57.6 µM), without a hit: at the highest dose activity change, negative = inhibition, usual class: inhibitors; shares compounds with hNpr1 antagonist; HEK293 hNpr2 GloSensor cGMP luminescence, CNP-stimulated; calls by dose curve; also: nearly all actives have a fitted effect of over 70% in size
FLuc inh counter – FLuc enzyme inhibition, Npr1 counter-screen; shares compounds with hNpr1 antagonist; purified FLuc enzyme, luminescence, Km substrate; Potency, µM (titrated, usually from 57.6 µM), for inactives: top-dose activity change, negative = inhibition, hits mostly inhibitors; 0.7% of 1,400 active; AID 1347047; also: series mostly up to about 58 µM; 0% is about no effect
GloSensor ctrl – control cell line activity, Npr1 antagonist counter-screen | Potency, µM (series often up to 57.6 µM), for the others: at the highest dose activity change, negative = inhibition, actives largely listed as inhibitors | shares compounds with hNpr1 antagonist | HEK293 GloSensor cGMP, SNP-stimulated, luminescence | AID 1347051 | 69% of 1,400 active; calls by dose curve; also: % is scaled to controls: 0 for no effect and ±100 for the full control effect; nearly all actives have a fitted effect of over 70% in size
Active calls of the source: *; i = inactive; ? = inconclusive; nt = no result shown; [ ] = remark or other dose. Compounds with a hit are over-represented: about 10% of the library has one in this group of screens. Unless noted, calls follow the shape of the dose curve; as a rule, active = well fitted curve in the direction sought with a large enough effect; inconclusive = small, poorly fitted or top-dose-only effect, or another doubt; inactive = no such curve, though single readings can be large; an effect the other way counts as inactive or inconclusive. Potency is read from the fitted curve at half-maximal effect.

SMILES	NIH3T3 tox	hNpr1 antagonist	FLuc inh	GPT2 inhibitor	HEK293 tox	NPR1 antag cnf	NPR2 antag	FLuc inh counter	GloSensor ctrl
COc1ccc2ccc(OCc3nc(C(=O)N4CCNC(=O)C4C)co3)cc2c1 (stereo unspecified)	?	11µM*	i	?	?	24µM*	22µM*	-5%	22µM*
O=C(C1COc2ccccc2O1)N1CCc2onc(-c3cccc(F)c3)c2C1 (stereo unspecified)	?	-29%	i	-4%	-28%	nt	nt	nt	nt
O=C(NCCc1ccc(Cl)cc1)c1ccc2oc(-c3ccccn3)nc2c1	-12%	nt	nt	i	?	nt	nt	nt	nt
Cc1cc(C(=O)NC2CCCN(c3ccnc4ccnn34)C2)ccc1Cl (stereo unspecified)	?	nt	nt	-5%	?	nt	nt	nt	nt
CCN(CC)C(=O)N1CCC(Oc2ccc(-c3noc(COC)n3)cc2)C1 (stereo unspecified)	-21%	7.9µM*	i	i	?	11µM*	14µM*	-6%	12µM*
O=C(NC1CCN(c2cc(-c3ccc(F)cc3)[nH]n2)CC1)c1cccc2[nH]ccc12	40µM*	?	i	3%	40µM*	?	?	-12%	-27%
COc1cccc(CNC(=O)[C@@H]2CCCN2C(=O)c2cccc(-c3ccccc3OC)c2)c1	?	nt	nt	i	?	nt	nt	nt	nt
Cc1oc(C(O)c2ccccc2)nc1C(=O)NCc1ccco1 (stereo unspecified)	?	-9%[70.6 µM]	i	-14%[88.5 µM]	?	nt	nt	nt	nt
O=C(CCC1CC1)N1CCC(c2cc(Cc3ccccc3)[nH]n2)CC1	?	-27%	i	i	?	-27%	-25%	-12%	-27%
Cc1ccc(C(=O)N2CCN(c3cc(-c4ccc(Cl)cc4)[nH]n3)CC2)cc1F	?	18µM*	i	i	?	27µM*	22µM*	1%	24µM*
Fc1ccc(C2Cn3nnc(-c4nc(C5CCCCC5)no4)c3CO2)cc1 (stereo unspecified)	-26%	?	i	-12%	-9%	12µM*	9.7µM*	-1%	-24%
O=C(c1cccc(Cl)c1)N1CCC(C(=O)N2CCC(N3CCOC3=O)CC2)CC1	-17%	nt	nt	-21%	-1%	nt	nt	nt	nt
c1ccc(CN2CC[C@H](c3nc4ccccc4o3)C2)nc1	?	-7%[70.6 µM]	i	?	-13%[230 µM]	nt	nt	nt	nt
CC1(C)[C@H](Cc2cc(COc3ccccc3)on2)C[C@@H]1NC(=O)c1cccs1	40µM*	40µM*	i	-4%[88.5 µM]	?	35µM*	40µM*	-2%[86.2 µM]	31µM*
CN(C/C=C/c1ccccc1)c1cc(C2CC(O)C2)nc(N)n1 (stereo unspecified)	-74%	13µM*	i	i	?	22µM*	17µM*	1%	24µM*
Cc1nnc2ccc(N3CCCN(C(=O)C4CCCC4)CC3)nn12	-4%	nt	nt	nt	-4%	nt	nt	nt	nt
O=C(Nc1ccc(Cl)cc1)N1CCCC(C(=O)N2CCC(N3Cc4cccn4C3=O)CC2)C1 (stereo unspecified)	?	nt	nt	i	?	nt	nt	nt	nt

From PubChem BioAssay
